The whole screen tested about 63,000 compounds, of which about 1,100 (1.7%) were called active. The full list was thinned out, with actives kept by preference. Measured potencies and affinities stand elsewhere. Unmarked numbers belong to inactive results. Rule as the data show it: active = cytotoxicity above about 50%; inactive = the rest.

The assay can be described thus: HPDE-C7 pancreatic duct cell viability loss – fluorescence, HTS (AID 430).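 Also: cells exposed to compound for 48 hours before viability readout; 0% = vehicle and 100% = reference cytotoxic drug.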 Conditions: HPDE-C7 pancreatic duct cells viability, at 10 µM, hits give high values.
Take `Cc1ccc(/C=c2\sc3nc(-c4ccccc4Br)nn3c2=O)o1`: the cytotoxicity is 2.6%.
To `N#Cc1nc(-c2ccc(F)cc2)oc1NCc1ccccc1` belongs -17.1%; to `COC(=O)Nc1ccc(NC(C)=O)cc1`, -16%.
Regarding `COc1cccc(-c2cc(C(=O)Nc3c(C)nn(Cc4ccccc4C)c3C)no2)c1`, the cytotoxicity is -3.2%.
The same measure for `CCCCN(Cc1ccccc1)C(=O)C1CCCN(S(=O)(=O)c2cnc[nH]2)C1` (stereo unspecified): 6%.
The same measure for `Cc1ccc(CCNC(=O)NC(C)(C)C)cc1`: -6.5%; for `Cc1cccc(N2CCN(c3cccc(C)c3)C2c2cccnc2)c1`: 52.6% (active).
To `CCNc1ccc2c(Cl)cc(=O)oc2c1` belongs -2%.
For `COc1ccc(-c2[nH]ncc2-c2cnc(C)s2)c(O)c1`, the cytotoxicity is 6.4%.
The same measure for `COc1ccc2cc3c(N)c(C(=O)NCc4ccco4)sc3nc2c1`: -0.3%.
With `CCOc1cc(C#N)c(NC(=O)c2ccco2)cc1OCC`, the cytotoxicity was 12.6%.
To `COc1cc(NC(=O)c2c(F)c(F)c(F)c(F)c2F)c(OC)cc1Cl` belongs 55.4% (active); to `O=C1CC(=O)N(Cc2cccs2)C(=O)N1`, -15.3%.
For the compound `COc1ccc(NC(=O)c2ccc(Cl)c(S(=O)(=O)N3CCc4ccccc4C3)c2)cn1`, the cytotoxicity was 86.5% (active).
As to `CC1Cc2cc(C(=O)O)ccc2O1` (stereo unspecified), the cytotoxicity was -26.7%.
On to `CCOc1ccc(NC(=O)CSc2nnc(Cc3cccn3C)n2-c2ccc(OC)cc2)cc1`, for which the cytotoxicity is -17.3%.
In the case of `NC(=O)c1ccsc1NC(=O)COC(=O)c1ccccc1NCc1ccco1`, the cytotoxicity is 0.6%.
To `Cc1nn(-c2ccccc2C(=O)O)c(=O)c2ccccc12` belongs 0.5%.
The same measure for `Cc1c(-c2nc(N)nc(Nc3ccc(F)cc3)n2)oc2ccccc12`: 6.3%.
As to `CC(C)(C)c1cc(Br)ccc1OCC(=O)Nc1ncn[nH]1`, the cytotoxicity is 21.9%.
Consider `O=C(CN(CCc1ccccc1)C(=O)CNS(=O)(=O)c1ccccc1)NCC1CCCO1` (stereo unspecified), for which the cytotoxicity was -10.5%.
The same measure for `CCC(=O)N1CCN(CCN=CC2=C(O)CC(C)(C)CC2=O)CC1`: 5.7%; for `NC1=NC(c2ccc(F)cc2)n2c(nc3ccccc32)N1` (stereo unspecified): -3.6%.
On to `CCCc1cc(=O)[nH]c(SC(CC)C(=O)Nc2ccccc2C#N)n1` (stereo unspecified), for which the cytotoxicity is -23.8%.
Turning to `COc1cccc(C2=NOC(C(=O)NCc3ccc(F)cc3)C2)c1` (stereo unspecified), the cytotoxicity was 60.3% (active).
To `Oc1ccc(Nc2nc(-c3ccc(O)cc3)cs2)cc1` belongs 78.4% (active); to `COc1cccc(C2=NOC(C(=O)N3CCN(C(=O)c4ccco4)CC3)C2)c1` (stereo unspecified), -8.5%.
For `COc1ccc(NC(=O)N(CCC(C)C)C(C)c2ccccn2)c(OC)c1` (stereo unspecified), the cytotoxicity was -1.9%.
The same measure for `Cc1ccc(C(=O)NCCn2cc(SCC(=O)Nc3nnc(C)s3)c3ccccc32)cc1`: -2%; for `CCOc1cc(/C=N/n2cnnc2)ccc1OCC(=O)Nc1ccccc1OC`: 7.2%.
In the case of `COc1ccc2nc(NCCO)[nH]c2c1`, the cytotoxicity was -13.5%.
Take `COC(=O)c1c(-c2cccs2)csc1NC(=O)CN1CCOCC1`: the cytotoxicity was -10.4%.
Turning to `Cc1ccc(NC(=O)c2ccco2)cc1C`, the cytotoxicity is -2.6%.
To `Cn1c(=O)[nH]c(=O)c2c1nc(N1CCOCC1)n2CC(O)COc1ccccc1` (stereo unspecified) belongs -10.9%; to `Cc1ccc(CS(=O)(=O)CCC(=O)NCCN2CCCCC2C)cc1` (stereo unspecified), 7.5%; to `Cc1ccc(S(=O)(=O)N(C)CC(=O)N2CCN(c3ccccn3)CC2)cc1`, 6.4%.
As to `CCOc1ccc(C2CC(=O)c3c([nH]c(C(=O)OC)c3C)C2)cc1OC` (stereo unspecified), the cytotoxicity is 2.6%.
With `Cc1cnc(NC(=O)c2c(O)c3cccc4c3n(c2=O)CCC4)s1`, the cytotoxicity is 52.2% (active).
The same measure for `CC1Cc2ccccc2N1C(=O)c1cc2c(=O)n3ccccc3nc2n1C` (stereo unspecified): 13.4%; for `O=C(CSc1nc2ccccc2o1)Nc1ccccc1`: -13.9%; for `Cc1ccc(OCC(=O)N2CCN(C(=O)Cc3ccccc3)CC2)cc1`: -0.3%.
To `N#Cc1c(NC(=O)CCN2C(=O)c3ccccc3C2=O)oc(-c2ccccc2)c1-c1ccccc1` belongs 18.8%.
To `COC(=O)CC(=O)CSc1nc2c(cc1C#N)CCC2` belongs 76.1% (active); to `Cc1ccc(C(=O)C2=C(O)C(=O)N(c3ncccn3)C2c2ccc(Cl)cc2)o1` (stereo unspecified), 68.3% (active); to `CCc1[nH]c(C)c(C(C)=O)c1C`, 59.8% (active).
As for `Cn1cccc1CNC(=O)Nc1ccc(Cl)cc1`, the cytotoxicity is -23.2%.
To `CCN(c1ccccc1)S(=O)(=O)c1ccc(C(=O)Nc2nnc(COC)o2)cc1` belongs 60.9% (active); to `COCCN(CCOC)C(=O)CCn1c(=O)oc2ccccc21`, -0.2%; to `O=c1cc(-c2ccccc2)[nH]c2nc3ccccc3n12`, 34.3%.
In the case of `C1CCc2c(nc3nnnn3c2N2CCOCC2)C1`, the cytotoxicity was -9.2%.
`CCCCCCNS(=O)(=O)c1ccc(Cl)s1`: the cytotoxicity is -26.3%.
The same measure for `C=CCn1c(N)c(C(=O)OC(C)(C)C)c2nc3ccccc3nc21`: 8.7%.
For the compound `CCOC(=O)c1sc(NC(C)=O)c(C(=O)OCC)c1C`, the cytotoxicity is 4.3%.
The same measure for `COc1ccc2c(c1)[nH]c1c(=O)n(CCN3CCCC3)cnc12`: -19.4%; for `Nc1c(C(=O)NCc2ccco2)sc2nc3c(cc12)C(=O)CCC3`: 56.5% (active).
The same measure for `CC(C)CCn1c(=O)c2ccccc2n2c(CN(C)Cc3ccccc3)nnc12`: -12.8%.
The same measure for `CC1CCN(C(=O)CSc2nnc(-c3cc4ccccc4cc3O)n2Cc2ccco2)CC1`: 22.2%; for `COc1ccc(Cl)cc1NC(=O)N1CCN(S(C)(=O)=O)CC1`: -6.5%.
With `O=C(Nc1ccc2oc(-c3cccnc3)nc2c1)c1cccnc1`, the cytotoxicity is 7.7%.
For `COc1cc(C2C(C#N)=C(C)NC3=C2C(=O)c2ccccc23)cc(OC)c1OC` (stereo unspecified), the cytotoxicity was 76.3% (active).
To `CCCn1c(NC(=O)c2ccc(C)cc2)nc2ccccc21` belongs -34.1%.

The values above are taken from PubChem BioAssay AID430 (Sanford-Burnham Center for Chemical Genomics, 2006).
